ERK EGF inh = EGF-driven ERK pathway inhibition; HEK293-V1b, EGF-stimulated phospho-ERK AlphaScreen; Potency, µM (highest dose often 11.5 µM), hits mostly inhibitors; 0.41% of 130,000 active; active means well fitted inhibition curve with a large enough effect; further: nearly all actives have a fitted effect of over 55% in size
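After overnight plating in 1% FBS, HEK293-V1b cells received test compound for half an hour, then a 5 min pulse of EGF (25 nM); ERK phosphorylation in lysates was read by bead-based AlphaScreen.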
A number is an active result; 0 = inactive; ! = not active in a repeat. The full list was thinned out, with hits kept by preference.

SMILES	ERK EGF inh
Cc1cccc(C)c1NC(=O)c1cccc2c1-c1ccccc1C2=O	0
O=C(NCCCOc1cccc(CN2CCCCC2)c1)c1ccc(Cl)c(Cl)c1	0
O=S(c1ccccc1)c1ccc2nnnn2n1 (configuration not stated)	0
Cc1ccc(C(=O)NCCSCc2ccccc2)cc1[N+](=O)[O-]	0
Cc1ccc(Nc2c(-c3ccccc3O)nc3cnccn23)cc1	25µM
CSC(N)=NCCCC(N)C(=O)O (configuration not stated)	0
COc1ccc(/C=C2/SC(=O)N(CC(=O)NCCC(C)C)C2=O)cc1OC	0
COc1ccc(Nc2c(-c3ccc(OC)cc3)nc3cnccn23)cc1	0
CCCC(=O)Nc1nc(CC(=O)OCC)cs1	0
CC(Sc1cccc[n+]1[O-])C(=O)Nc1ccc([N+](=O)[O-])cc1Cl (configuration not stated)	0
Cc1ccccc1CN1CCN(S(=O)(=O)c2cccs2)CC1	0
CN(C)CCCNc1ncnc2scc(-c3ccccc3)c12	0
CCN1/C(=C2\C(=O)N(c3ccccc3)N=C2C)C=Cc2cc(C)ccc21	0
COc1cccc([C@@H]2Oc3ccc(Br)cc3C(=O)[C@H]2OC(=O)NS(=O)(=O)c2ccc(F)cc2)c1	0
Cc1ccc(SC[C@H](c2ccccc2)N2CCN(CC(C)C)CCC2=O)cc1	32µM
COc1ccc([C@@H]2OC2(C(N)=O)C(N)=O)cc1	0
Nc1nc(Nc2ccccc2)nc2c1ncn2[C@@H]1O[C@H](CO)[C@H](O)[C@H]1O	0
Cc1sc2ncnc(N)c2c1C	0
C[C@H]1CC[C@@H]2[C@@H](C)[C@H]3[C@H](C[C@H]4[C@@H]5CC=C6C[C@@H](O[C@]7(O[C@H]8O[C@@H](C)[C@@H](O)[C@@H](O)[C@@H]8O)C[C@@H](O[C@@H]8O[C@H](CO)[C@@H](O)[C@H](O)[C@@H]8O)[C@@H](O)[C@H](CO)O7)CC[C@]6(C)[C@H]5CC[C@@]34C)N2C1	0
CC1(C)Cc2c(c(N3CCOCC3)nc3sc(-c4ccc(C(=O)O)o4)c(N)c23)CO1	0
O=C1c2cccc(Sc3ccccc3)c2C(=O)c2c(Sc3ccccc3)cccc21	7.1µM
CN1CCN(C2=C(NS(=O)(=O)c3cccs3)C(=O)c3ccccc3C2=O)CC1	0
O=C(c1ccncc1)N1CCC[C@@]2(CCN(C(c3ccccc3)c3ccccc3)C2)C1	0
Cn1cccc1C(=O)N1CCC2(CCCN(c3ncccn3)C2)CC1	0
CC(C)c1ccccc1-n1c(SCC(=O)N2CCc3ccccc3C2)nc2ccccc2c1=O	0
SMILES	ERK EGF inh
Cc1sc2ncnc(Nc3ccc(O)cc3)c2c1C	28µM
CC(NCCc1ccc(O)cc1)C(O)c1ccc(O)cc1 (configuration not stated)	0
CCOC(=O)CC1=NN(c2ccccc2)C(=O)/C1=C\c1ccc(N(C)C)cc1	25µM
O=C1NN(c2ccccc2)C(=O)/C1=C/c1ccc(-c2ccc(Cl)c(C(=O)O)c2)o1	0
O=C(CSc1nc2ccccc2c(=O)n1-c1ccccc1)N1CCc2ccccc2C1	28µM
Cc1ccc(C(=O)N/N=C\c2ccc(-c3ccc(Cl)c(Cl)c3)o2)cn1	18µM
O=C1CCCC(C(C(=O)OCc2ccccc2)C(=O)OCc2ccccc2)C1 (configuration not stated)	0
CCOC(=O)CC1=NN(c2ccccc2)C(=O)C1	0
CCCOc1ccc(Br)cc1-c1cc(-c2ccc(Cl)cc2)[nH]c1-c1ccncc1	0
CCN1/C(=C/C(C)=C/c2sc3ccccc3[n+]2CC)Sc2ccccc21	18µM
CNC(=O)[C@]1(C)C[C@H]1[C@H](NC(=O)[C@]1(C)C[C@H]1[C@H](NC(=O)OCc1ccccc1)c1ccccc1)c1ccccc1	0
CC(C)C[C@@H](CC(=O)N[C@H](CC(=O)N[C@@H]1CCNC[C@H]1C(=O)N[C@H](CC(=O)N[C@@H](CCC(=O)O)CC(=O)O)CC(C)C)C(C)C)NC(=O)[C@@H]1CNCC[C@H]1N	0
COCC(C)Nc1ccc(S(=O)(=O)N2CCCC2)cc1[N+](=O)[O-] (configuration not stated)	0
O=C1NN(c2ccccc2)C(=O)/C1=C/c1ccc(Sc2ccc(Cl)cc2)o1	28µM
C=C(CC1([C@@H](NP(=O)(c2ccccc2)c2ccccc2)[C@H]2C[C@@H]2CCN(C(=O)OCC)S(=O)(=O)c2ccc(C)cc2)CC1)c1ccccc1	0
COc1ccc(/C=C2\SC(=O)N(CC(=O)NNC(=O)c3ccccc3O)C2=O)cc1OC	13µM
O=C(CSc1nc2ccccc2c(=O)n1-c1ccccc1)N1CCC1	0
O=S(=O)(Nc1ccc(N2CCCCC2)cc1)c1ccccc1	0
O=C(CSc1cccc[n+]1[O-])Nc1ccc(C(F)(F)F)cc1[N+](=O)[O-]	0
CCOC(=O)Cc1csc(NC(=O)c2ccc(C)cc2)n1	0
C[C@@H](NCCc1ccc(O)cc1)[C@@H](O)c1ccc(O)cc1	0
CCn1ccnc1CN1CCc2c([nH]c3ccccc23)C1C(C)(C)C (configuration not stated)	32µM
CC(C)(C)c1ccc([C@@H](O)CCCN2CCC(C(O)(c3ccccc3)c3ccccc3)CC2)cc1	0
COc1ccc2[nH]c3c(=O)n(CCCN4CCOCC4)cnc3c2c1	0
Nc1ncnc2c1nc(Sc1ccc(Cl)cc1)n2[C@H]1O[C@@H]2COP(=O)(O)O[C@H]2[C@@H]1O	0
SMILES	ERK EGF inh
C/C(=N/NC(=O)C(C)n1nc(C)c([N+](=O)[O-])c1C)c1ccc(OCC(N)=O)cc1 (configuration not stated)	0
CN(C)c1ccc(C(=O)Nc2nc3c(s2)CCCC3)cc1	22µM
COc1ccc2c(=O)cc(-c3ccc(O)cc3)oc2c1	0
CO[C@@H]1c2cc(F)ccc2/C(=C\CCOC(=O)C/C=C/c2ccccc2)[C@H]1C	0
COc1ccc(CCN2C(=O)CC(NC34CC5CC(CC(C5)C3)C4)C2=O)cc1OC (configuration not stated)	0
COc1ccc2c(c1)C(=O)[C@H](OC(=O)NCc1ccco1)[C@@H](c1ccc(OC)c(Br)c1)O2	0
COc1cc2c(cc1NC(=O)c1ccc(C)c([N+](=O)[O-])c1)oc1ccccc12	0
COC(=O)c1cc(OC)c(=O)c2c(OC)c(OC)ccc2c1	0
CN(C)c1ccc(NC(=S)c2ccccn2)cc1	20µM
Cc1ccc(C(=O)NN2C(=O)/C(=C/c3cn(C)c4ccccc34)SC2=S)cc1	0
O=c1cc(-c2ccc(O)cc2)oc2cc(O)ccc12	0
CC(C)(C)OC(=O)NCCCCC1=CC2=CC(=O)C(C)(OC(=O)CCc3ccccc3)C(=O)C2=CO1 (configuration not stated)	0
COC(=O)c1nnc(SC)nc1C(=O)OC	0
CS(=O)(=O)N(C(=O)NC(=O)NC12CC3CC(CC(C3)C1)C2)C1CCCCC1	0
